Source: PubChem (The Scripps Research Institute Molecular Screening Center)
The list is not random: actives were taken first. Their share in the collection is about 3.5%.
MITF inh: blocks human microphthalmia-associated transcription factor. AlphaScreen MITF homodimerization, bead proximity signal. AID 1259374. O75030. inhibition, % at 2.6 µM. actives 0.91% (n = 650,000); in the data active = inhibition above about 50%;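 note: 0% = vehicle wells with protein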
GPR151 activ: activates the human receptor GPR151 | Q8TDV0 | PathHunter beta-arrestin GPR151 cells, luminescence | activation, % at 11.2 µM | actives 1% (n = 650,000); in the data active = activation above about 4.9%;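 note: 0% = median of compound wells and 100% = cells with positive control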
Target sequence (Q8TDV0 whole entry, looked up): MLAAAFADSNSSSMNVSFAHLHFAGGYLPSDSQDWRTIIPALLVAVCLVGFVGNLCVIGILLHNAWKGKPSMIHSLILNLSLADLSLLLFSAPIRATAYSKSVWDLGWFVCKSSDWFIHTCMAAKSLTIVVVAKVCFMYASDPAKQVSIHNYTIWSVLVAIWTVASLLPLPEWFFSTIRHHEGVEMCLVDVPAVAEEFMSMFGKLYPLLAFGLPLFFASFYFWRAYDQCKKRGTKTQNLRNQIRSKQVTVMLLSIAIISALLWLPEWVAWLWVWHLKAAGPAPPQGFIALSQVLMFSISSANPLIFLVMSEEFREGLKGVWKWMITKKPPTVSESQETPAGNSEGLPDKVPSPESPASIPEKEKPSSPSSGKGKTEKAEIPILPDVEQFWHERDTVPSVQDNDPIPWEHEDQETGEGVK
FBW7 activator: activators of human E3 ligase FBW7. Q969H0. AlphaScreen FBW7–phospho-cyclin E peptide binding, activator screen. normalized activity (activation), % at 26.1 µM. actives 0.13% (n = 650,000); in the data active = normalized activity above about 1.9%;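 note: purified mutant Fbw7 with reduced substrate affinity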
TEAD-YAP block: TEAD-YAP interaction inhibition; actives 1.4% (n = 640,000); HEK-TIYL cells, TEAD-Gal4/YAP UAS-luciferase luminescence; inhibition, % at 9.12 µM; in the data active = inhibition above about 32%;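 note: 0% = median of test compound wells and 100% = reference inhibitor wells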
GPR151 conf act: human GPR151 activation, confirmation screen; shares compounds with GPR151 activ; GPR151 PathHunter beta-arrestin cells, luminescence, 90 min; % of EA-reagent control over plate median; activation, % at 11.2 µM; 6,700 tested, under 10 active;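 active = mean percent activation across replicates above the confirmation screen cutoff of 4.91%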
GPR119 counter: counter-screen for GPR151 activators: effect on human GPR119; AID 1508611; actives 0.3% (n = 6,700); shares compounds with GPR151 activ; GPR119 PathHunter beta-arrestin cells, luminescence, 90 min; 0 = compound-well median, 100 = enzyme-acceptor control; activation, % at 11.2 µM;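 active = mean percent activation in the counterscreen above 29.09%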;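 note: counterscreen on off-target GPR119 to flag nonselective hits from the GPR151 activator screen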
Starred values were filed as active, the others as inactive; x = no result shown; ! = not active in a repeat.

SMILES | MITF inh | GPR151 activ | FBW7 activator | TEAD-YAP block | GPR151 conf act | GPR119 counter
COc1cccc2cc(S(=O)(=O)c3ccc(F)cc3)c(=O)oc12 | 6 | -1 | 0 | -3 | x | x
COc1ccc(Br)cc1CN1CCCC(C(N)=O)C1 (centres undefined) | -3 | 1 | 0 | 3 | x | x
O=C(CN1CCCCCC1)N/N=C/c1ccccc1F | 18 | 7.2* | 0 | -1 | -1 | 2
CNc1ccc(/C=C/C(=O)c2ccc(S(=O)(=O)NCc3ccco3)cc2)cc1[N+](=O)[O-] | -6 | 5.6* | 0 | -5 | -1 | -2
CCCCNC(=O)CC1Nc2c3ccccc3nc(=S)n2C1=O (centres undefined) | 14 | 9.6* | 0 | -5 | -2 | -15
CC(C)C[C@H]1C(=O)N2CCN(Cc3cnn(-c4ccccc4Cl)c3)C[C@@H]2C(=O)N1C | -5 | 5.8* | 0 | -16 | 0 | 4
CC1(C)CC(=O)C2=C(C1)N(c1ccc(Br)cc1)C(N)=C(C#N)C2c1cccs1 (centres undefined) | 1 | -1 | 0 | -11 | x | x
CC(Oc1ccc2c(c1)OCO2)C(=O)NNC(=O)Nc1cccc(Cl)c1Cl (centres undefined) | -18 | 0 | 0 | 5 | x | x
Nc1ccn([C@@H]2O[C@H](CO)[C@@H](O)C2(F)F)c(=O)n1 | -2 | 8.7*! | 0 | -29 | 0 | 1
O=C(Nc1ccc(S(=O)(=O)Nc2nccs2)cc1)C(c1ccccc1)c1ccccc1 | 9 | 5.5* | 0 | 0 | 0 | 0
CN(C1=C(NCCO)C(=O)c2ccccc2C1=O)c1ccccc1 | 24 | 0 | 0 | 3 | x | x
COc1ccc(CCNc2ccnc(N3CCN(Cc4ccc5c(c4)OCO5)CC3)n2)cc1 | 20 | -2 | 1 | 5 | x | x
Cn1nnc2c(N3CCC4(CC3)OCCO4)nc(Cc3ccc(Cl)cc3Cl)nc21 | 2 | 6.8* | 0 | 8 | 0 | 3
COC(=O)c1ccccc1NC(=O)C(C)N(c1ccc(Cl)cc1)S(C)(=O)=O (centres undefined) | -1 | 6.8* | 0 | 3 | 0 | 8
CN(C)S(=O)(=O)c1ccc(C(=O)OCc2nc3ccccc3s2)cc1 | -2 | 6.9* | 0 | -5 | 0 | 9
COC(=O)c1cccc(NC(=O)C2COc3ccccc3O2)c1 (centres undefined) | -12 | 5.0* | 0 | -49 | -1 | -12
CCOc1ccc(S(=O)(=O)N2CCN(C)CC2)cc1-c1nc2c(C(C)(C)C)nn(C)c2c(=O)[nH]1 | -6 | 5.1* | 0 | 4 | 0 | 9
O=C1CC(c2ccccc2OCc2ccccc2)c2cc3c(cc2N1)OCO3 (centres undefined) | 0 | -1 | 0 | 5 | x | x
O=C1CCCN1CCCNc1nc(NCc2ccccc2)c2ncn(CCN3CCCC3=O)c2n1 | 14 | -2 | 0 | -3 | x | x
CCOc1ccc(NC(=O)CSc2nc3ccc(N4CCCCC4)cc3c(=O)n2Cc2ccccc2)cc1 | -1 | 7.7* | 0 | 9 | 0 | 8
CC(C)C(NC(=O)C1CCCCC1)C(=O)Nc1ccncc1 (centres undefined) | -2 | 5.6* | 0 | 6 | 0 | 9
Fc1ccccc1N1CCN(Cc2cccnc2)CC1 | 46 | 0 | 0 | 7 | x | x
Nc1nc(NCCO)cc(Nc2ccncn2)n1 | 4 | 1 | 0 | -9 | x | x
COc1ccccc1NC(=O)N1CCC(C(=O)c2ccc(F)cc2)CC1 | -5 | 5.7* | 0 | 1 | 2 | 6
Cc1ccc2[nH]c3c(c2c1)CCCC3NC(=O)CCl (centres undefined) | 0 | 7.3* | 0 | 88* | 1 | -1
SMILES | MITF inh | GPR151 activ | FBW7 activator | TEAD-YAP block | GPR151 conf act | GPR119 counter
CCOc1ccc(/C=C(/C#N)C(=O)Nc2ccc(O)cc2)cc1OCC | -2 | 0 | 0 | 15 | x | x
Cc1ccc(-c2cc(C(F)(F)F)n3nc(C(=O)NCCCN4CCOCC4)c(Cl)c3n2)cc1 | 6 | 1 | 0 | 3 | x | x
COc1ccc(Oc2nc3c(C)cccn3c(=O)c2/C=C(\C#N)C(=O)N2CCCCC2)cc1 | 6 | 1 | 0 | 4 | x | x
OCCC1CN(Cc2cccc3c2OCO3)CCN1Cc1ccccc1F (centres undefined) | 5 | -2 | 0 | 4 | x | x
Cc1ccccc1OCC(=O)Nc1ccc(Cl)c(-c2nc3ccccc3s2)c1 | -7 | 6.4* | 0 | -3 | 1 | 20
COc1ccc(OCC(=O)O/N=C(\N)c2ccc(OC)c(OC)c2)cc1 | -9 | 8.2* | 0 | 7 | 0 | 10
CCN(CC)c1ccc(NC(=O)C2CC3CCCN3C23C(=O)Nc2ccccc23)c(C)c1 (centres undefined) | -3 | 5.4* | 0 | -2 | 0 | 5
O=C(Nc1cccc(F)c1)c1cccn(OCc2ccccc2F)c1=O | 8 | -1 | 0 | -31 | x | x
O=C1CCC2(C(=O)NC34CC5CC(CC(C5)C3)C4)SCCN12 (centres undefined) | -10 | 0 | 0 | -3 | x | x
COc1ccc(S(=O)(=O)N2CCN(Cc3ccccc3Br)CC2)cc1 | 18 | -1 | 0 | 4 | x | x
CC1=CC(C)(C)N(S(=O)(=O)c2ccc(Cl)cc2)c2c(C)cc(C)cc21 | -4 | 0 | 0 | -6 | x | x
Cc1cc(F)ccc1NS(=O)(=O)c1cc(Br)cnc1N | -11 | -1 | 0 | 4 | x | x
Cc1n[nH]c(C)c1CCC(=O)N/N=C/C=C/c1ccccc1 | 11 | 6.5* | 0 | 6 | 0 | -10
Cc1cc(C)c(C#N)c(SC/C=C/c2ccccc2)n1 | 4 | 7.0* | 0 | -2 | -1 | -10
Cc1ccc(S(=O)(=O)Nc2ccccc2C(=O)NCc2ccco2)cc1[N+](=O)[O-] | -2 | 11* | 0 | 5 | -1 | -9
COc1ccc(Cc2nn3c(-c4ccc(C)cc4)nnc3s2)cc1 | 12 | 6.4* | 0 | 8 | 0 | 0
Cc1cc(NCc2ccccc2)nc(NCCN2CCOCC2)n1 | -1 | 6.0* | 0 | -4 | 1 | -10
CN1CCC(N(C)C(=O)Cn2nc(C(=O)N3CCN(C)CC3)cc2-c2cccs2)CC1 | 5 | 0 | 0 | 5 | x | x
COc1cc(C(c2c(C)[nH][nH]c2=O)c2c(C)[nH][nH]c2=O)ccc1OCc1ccccc1Cl | 2 | 0 | 0 | -9 | x | x
O=C(CN1C(=O)NC2(CCCCC2)C1=O)Nc1ccc(Cl)cc1C(F)(F)F | -1 | 0 | 0 | 7 | x | x
O=c1[nH]cc(N=Cc2ccc([N+](=O)[O-])cc2)c(=O)[nH]1 | -2 | 6.5* | 0 | -9 | -1 | -1
Cc1nc(NC(=O)c2cc3ccccc3o2)ccc1I | 19 | -2 | 0 | -14 | x | x
Cc1cccn2cc(-c3c[nH]c4ccccc34)nc12 | 1 | 1 | 0 | -46 | x | x
